Compound activity from PubChem.
Shown are actives, neighbours in structure and some others; about 2.3% of the full set was active somewhere.
ANO1 block = inhibitors of mouse TMEM16A calcium-activated chloride channel | 310,000 compounds, 1.2% hits | normalized B-score (activity score, 25-100; higher = stronger inhibition) at 10 µM | HEK293 TMEM16A/YFP iodide influx fluorescence, ionomycin | Q8BHY3;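 active = ratio plate-corrected score three or more library SD toward inhibition, starting fluorescence score within five deviations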;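 also: score derived from kinetic fluorescence span divided by baseline fluorescence per well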
TMEM16A act = mouse TMEM16A channel activation, primary screen; HEK293 TMEM16A/YFP-H148Q/I152L, iodide quench fluorescence; stronger effect = lower value; AID 623877; Q8BHY3; B-score at 10 µM; 340,000 compounds, 0.3% hits;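 active = fluorescence-ratio B-score plate-corrected deviation score at least 3 library SD below zero, with starting fluorescence score within 5 deviations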;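 also: channel opened by trigger with iodide after compound preincubation; score built on the fluorescence ratio of max minus min over baseline; more negative score means more quench and so TMEM16A activation or potentiation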
CHT block = inhibits the human high affinity choline transporter; CHT-expressing cells, membrane potential dye, choline response; stronger effect = lower value; B-score at 10 µM; 310,000 compounds, 0.86% hits; AID 488975;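 active = B-score over 3 SD under the library average, and starting fluorescence ratio not unusually high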;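 also: choline stimulus applied at its EC90 after an EC20 pre-addition; B-score computed on integrated fluorescence ratio after choline addition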
Target sequence (Q9GZV3 whole entry, looked up): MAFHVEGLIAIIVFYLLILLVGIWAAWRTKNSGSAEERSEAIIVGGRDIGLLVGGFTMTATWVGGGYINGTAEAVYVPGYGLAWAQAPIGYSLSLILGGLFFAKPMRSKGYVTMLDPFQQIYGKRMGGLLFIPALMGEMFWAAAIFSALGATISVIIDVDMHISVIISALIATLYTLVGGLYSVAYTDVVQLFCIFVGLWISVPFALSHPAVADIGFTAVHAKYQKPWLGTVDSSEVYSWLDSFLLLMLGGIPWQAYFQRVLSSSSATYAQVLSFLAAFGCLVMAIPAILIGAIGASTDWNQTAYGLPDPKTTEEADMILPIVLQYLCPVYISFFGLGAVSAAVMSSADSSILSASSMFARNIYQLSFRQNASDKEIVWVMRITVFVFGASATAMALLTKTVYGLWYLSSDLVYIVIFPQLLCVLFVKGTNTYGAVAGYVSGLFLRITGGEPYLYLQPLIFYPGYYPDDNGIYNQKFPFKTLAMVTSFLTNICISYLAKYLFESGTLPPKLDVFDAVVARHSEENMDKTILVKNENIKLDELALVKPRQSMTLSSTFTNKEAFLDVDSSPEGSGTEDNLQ
CHT allo act = allosterically activates the human high affinity choline transporter | Q9GZV3 | CHT-expressing cells, membrane potential dye, choline EC20; stronger effect = higher value; LV-AA mutant CHT in HEK293 cells | B-score at 10 µM | 310,000 compounds, 0.49% hits | AID 488977;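 active = initial fluorescence not abnormally high and integrated response B-score, plate-corrected, over 3 SD above library mean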
CHT act confirm = human CHT activation, confirmatory screen. shares compounds with CHT allo act. CHT-expressing cells, membrane potential dye fluorescence (FDSS); % of choline EC20–EC90 response window; HEK293 expressing CHT LV-AA mutant; choline added at its EC20. activation, % at 10 µM. 2,500 compounds, 91% hits;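 active = primary screen active, with duplicate mean activation above negative control mean plus 3 SD, cut at about 11% in these data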
HEK293 MP dye = activity in parental HEK293 cells lacking CHT. shares compounds with CHT allo act. membrane potential dye fluorescence (FDSS); measured after EC20 choline addition. ratio readout change at 10 µM, hits read low. 2,500 compounds, 62% hits. AID 623908;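 active = duplicate-averaged ratio beyond 3 SD from buffer wells, up or down, though filed actives are nearly all decreases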
* hit, by the source's call; i = inactive; / = not tested or not shown.

SMILES	ANO1 block	TMEM16A act	CHT block	CHT allo act	CHT act confirm	HEK293 MP dye
CCS(=O)(=O)N1CCN(c2ncnc3sc(C)c(C)c23)CC1	i	i	i	i	/	/
CCCCCCn1cc(C(=O)O)c(=O)c2cc(F)c(N3CCN(C)CC3)cc21	i	i	i	6.86*	58.6*	-76.3*
Cn1ccnc1SCC(=O)NC1CCCC1	i	i	i	i	/	/
CCOC(=O)C1CCCN(C(=O)c2ccc3c(c2)OCCO3)C1 (stereo not given)	/	i	/	/	/	/
CC(C)Cc1ccc(CN2CCCC(NC(=O)c3ccoc3)C2)cc1 (stereo not given)	i	i	i	i	/	/
O=C(c1cccc(-c2ccccc2F)c1)N1CC[C@@H](N2CCC(O)CC2)[C@H](O)C1	i	i	i	i	/	/
O=C(c1cc([N+](=O)[O-])ccc1N1CCOCC1)N1CCN(c2ccccc2)CC1	i	i	i	12*	48.0*	i
c1cc(-c2nnc(-c3ccncc3)o2)ccn1	i	i	i	8.74*	76.9*	-59.5*
Cc1nnc2ccc(N3CCN(c4ccccn4)CC3)nn12	i	i	i	7.23*	52.7*	-51.2*
Cn1c(=O)[nH]c(=O)c2c1nc(N1CCN(c3ccccc3)CC1)n2CCSc1ncccn1	i	i	i	i	36.7*	i
Cc1nc([N+](=O)[O-])c(N2CCN(Cc3ccccc3)CC2)n1Cc1ccccc1	i	i	i	7.37*	32.8*	i
Cc1ccccc1SCC(=O)Nc1cc(C(F)(F)F)ccc1N1CCOCC1	100*	i	i	i	36.2*	i
CCN(CC(=O)Nc1ccc(NC(C)=O)cc1)C(=O)c1cn(-c2ccccc2)nc1-c1cccs1	/	i	/	/	/	/
COc1ccc(S(=O)(=O)N2c3ccc(F)cc3CCC2C)cc1 (stereo not given)	i	i	i	i	43.9*	i
Cc1ccc(NC(=O)Nc2ccccc2)cc1[N+](=O)[O-]	i	i	i	i	/	/
Cc1cc(OCC(=O)N(Cc2ccccc2)C2CCS(=O)(=O)C2)ccc1Cl (stereo not given)	i	i	i	i	/	/
Cc1nnc(C)n1/N=C/c1cc2ccccc2nc1Cl	i	i	i	8.59*	50.8*	-54.6*
Cc1nnc2n(-c3ccccc3)c(=O)c3c4c(sc3n12)CCCC4	i	i	i	6.46*	26.1*	-40.3*
c1ccc(N2CCN(c3nc(NCc4ccco4)c4ccccc4n3)CC2)cc1	i	i	i	i	/	/
Cc1cc(C)cc(NC(=O)CCN2CCOCC2)c1	i	i	i	i	/	/
Nc1nccc(NCCSCc2ccccc2)n1	/	i	/	/	/	/
O=C(O)C1CCCCC1C(=O)Nc1ccc(S(=O)(=O)N2CCOCC2)cc1 (stereo not given)	/	i	/	/	/	/
COc1ccc(/C=C/C(=O)NCCCc2ccccc2)cc1	i	i	i	6.59*	37.6*	i
CC(=O)Nc1nnc(S(=O)(=O)N2CCN(c3ccc([N+](=O)[O-])cc3Cl)CC2)s1	i	i	i	i	/	/
O=C(O)c1cnn(-c2nc(-c3ccc(F)cc3)cs2)c1C(F)(F)F	i	i	i	i	/	/
SMILES	ANO1 block	TMEM16A act	CHT block	CHT allo act	CHT act confirm	HEK293 MP dye
Cc1c(CCOC(=O)c2cc([N+](=O)[O-])cc([N+](=O)[O-])c2)sc[n+]1CC(=O)c1ccccc1	i	i	i	i	31.7*	i
O=C(c1cccc(C(F)(F)F)c1)C1CCCN(Cc2cccn2-c2ncccn2)C1 (stereo not given)	i	i	i	9.23*	24.9*	i
CC1(C)CC(=O)C2=C(C1)OC(N)=C(C#N)C2c1ccccc1 (stereo not given)	i	i	i	i	/	/
Cn1c(=O)[nH]c(=O)c2c1nc(N1CCCCC1)n2CCSc1ncccn1	i	i	i	8.02*	18.4*	-24*
Cc1oc(-c2cc(F)ccc2F)nc1CN1CCC(C(=O)N2CCOCC2)CC1	i	i	i	i	/	/
O=C(Nc1ccc(Br)c(C(F)(F)F)c1)c1ccccc1	i	i	i	i	/	/
Cc1cc(N2CCN(C(=O)Nc3ccccc3C#N)CC2)c2ccccc2n1	i	i	i	i	56.4*	-81.9*
O=C(OCc1nnc(-c2ccccc2)o1)C1CC(=O)N(CCc2ccccc2)C1 (stereo not given)	/	i	/	/	/	/
CC(=O)O[C@H]1C[C@@H]2CC[C@@H]3[C@H](CC[C@@]4(C)[C@H]3C[C@H]([N+]3(C)CCCCC3)[C@@H]4OC(C)=O)[C@@]2(C)C[C@@H]1[N+]1(C)CCCCC1	i	i	i	i	/	/
Cc1ccc(C(C(=O)NC2CCCCC2)N(Cc2ccco2)C(=O)Cc2c[nH]c3ccccc23)o1 (stereo not given)	i	i	i	6.41*	26.0*	i
CC1CCCCC12NC(=O)N(CC(=O)N1CCN(C(=O)c3ccco3)CC1)C2=O (stereo not given)	/	i	/	/	/	/
Cc1cc(C)n2[nH]c(=O)c(N=Nc3cccc(C(F)(F)F)c3)c2n1	i	i	i	7.21*	36.7*	-73.6*
CN(Cc1cnn(C)c1)C(=O)CC1C(=O)NCCN1Cc1cccc(Oc2ccccc2)c1 (stereo not given)	i	i	i	i	/	/
COc1ccc2[nH]c(=O)c(CN(Cc3nnnn3Cc3ccco3)C3CCCCC3)cc2c1	i	i	i	i	/	/
Nc1ccn(CC(=O)N[C@H](CO)Cc2c[nH]c3ccccc23)c(=O)n1	/	i	/	/	/	/
O=[N+]([O-])c1ccc(N2CCN(c3ccccc3F)CC2)c(S(=O)(=O)N2CCOCC2)c1	i	i	i	6.25*	34.3*	i
COc1ccc(/C=C/C(=O)NC(C)CCc2ccccc2)cc1 (stereo not given)	i	i	i	i	34.9*	i
CCOC(=O)N1CCN(C(=O)c2ccc3c(c2)N(CC)CCS3)CC1	i	i	i	i	/	/
COc1ccc(-c2csc(N(CCCN(C)C)C(=O)c3ccccc3F)n2)cc1	i	i	i	i	/	/
c1coc(CNc2nc(N3CCCCC3)nc3ccccc23)c1	i	/	i	i	13.5*	i
O=C(COC(=O)COc1ccccc1)NCc1ccc2c(c1)OCO2	/	i	/	/	/	/
